Source: PubChem BioAssay (Tox21)
Results filed as inconclusive are left out. Values without a mark were called inactive. The source made the active and inactive calls. The call rests on the fitted dose curve; in most records, active means well fitted activation curve with a large enough effect; inconclusive means small, poorly fitted or top-dose-only effect; inactive means flat fitted curve, though single readings scatter.

Assay: qHTS assay to identify small molecule phospholipidosis (PLD) inducers (AID 1259344)
Details: HepG2 phospholipidosis, LipidTOX Red imaging, 24 h; series mostly up to 38.3 µM; PLD induction: at the top concentration
Text: National Center for Advancing Translational Sciences [NCATS]
Drug-induced Phospholipidosis (PLD) caused by cationic amphiphilic drugs is characterized by the appearance of unicentric or multicentric-lamellar bodies when viewed under electron microscope. Electron microscopy is the gold standard method for PLD detection, however, this method is time-consuming and labor intensive, making it unsuitable for evaluating a large set of compounds. A cell-based phospholipidosis assay has been developed using the LipidTox reagent in HepG2 cells and miniaturized into a 1536-well plate format. Drug induced phospholipid accumulation is stained with the LipidTox dyes in red color which then is determined using an automated high content screening system.
HepG2 cells are dispensed at 900 cells/3 uL/well into Collagen I-coated 1536-well black-wall/clear-bottom assay plates (Greiner Bio-One, Monroe, NC) using the Multidrop Combi 8 channel dispenser (Thermo Fisher, Waltham, MA, USA). The assay plates are incubated at 37 C for 4 hours to allow the cell attachment. 3 uL of 1:500 LipidTOX Red dye is added using the dispenser, and then 23 nL compounds are added via a Wako Pintool station (Wako Automation, San Diego, CA). Amiodarone, a known PLD inducer, was used as a positive control and DMSO was used as a negative control. The assay plates were then incubated at 37 C for 24 hours.
For fixations, 4 uL of 8% paraformaldehyde fixative solution containing 10 ug/mL Hoechst 33342 in Dulbecco's phosphate-buffered saline (DPBS) is added using a Kalypsys washer/dispenser (Kalypsys, San Diego, CA, USA). After incubation at room temperature for 30 min, the assay plates are washed once with DPBS using a Kalypsys washer/dispenser. The assay plates are then sealed and stored at 4 C before imaging. The fluorescence intensities (595 nm excitation, 615 nm emission for LipidTOX; 352 nm excitation, 461 nm emission for Hoechst 33342) are measured using an ImageXpress Micro Widefield High Content Screening System (Molecular Devices, Sunnyvale, CA, USA) with a 20x Plan Fluor objective. Images are acquired for one site in each well and analyzed with the MetaXpress software (Molecular Devices) using the Transfluor module. Several algorithmic outputs, such as pit count per well, pit count per cell, pit integrated intensity per well, and pit integrated intensity per cell, are used for quantitative image analysis for PLD.
On the % scale 0 is the no-effect control and ±100 the full control effect; potency means the concentration at half of the fitted maximal effect.

Row | SMILES | Potency | PLD induction
1 | C[C@@H]1CN(CCCn2c3ccccc3c3ccccc32)C[C@H](C)N1 | 10 µM (active) | 
2 | CO[C@]1(NC(=O)CSC(F)F)C(=O)N2C(C(=O)O)=C(CSc3nnnn3CCO)CO[C@H]21 |  | -7.33%
3 | CCC1NC(=O)c2cc(S(N)(=O)=O)c(Cl)cc2N1 (stereo not given) |  | -0.287% [at 15.5 µM]
4 | Cc1ccc2c(Br)cc(Br)c(O)c2n1 |  | 1.67%
5 | C=CCc1ccccc1OCC(O)CNC(C)C (stereo not given) |  | 2.56%
6 | CC(C)=CCC/C(C)=C/CC/C(C)=C/CCC(=O)OC/C=C(\C)CCC=C(C)C |  | -0.0635% [at 1.53 µM]
7 | CCOC(=O)c1ccc(OCCN2C[C@H](O)[C@@H](O)[C@H](O)[C@H]2CO)cc1 |  | -0.822%
8 | CCCCCCNC(=O)n1cc(F)c(=O)[nH]c1=O |  | -0.914%
9 | CC(CN(C)C)C(C)(O)Cc1ccc(Cl)cc1 (stereo not given) |  | 0.15%
10 | COc1cc(C(=O)NCCCCCC(=O)O)cc(OC)c1OC |  | 0.333%
11 | OC(CCN1CCCC1)(c1ccccc1)C1CCCCC1 (stereo not given) |  | 4.38% [at 15.5 µM]
12 | O=C(Cn1ccnc1[N+](=O)[O-])NCCO |  | 0.0884%
13 | COc1cc(Nc2c(C#N)cnc3cc(OCCCN4CCN(C)CC4)c(OC)cc23)c(Cl)cc1Cl |  | -3.21%
14 | O=C(O)c1ccc(OCCCOc2ccc(C(=O)O)cc2)cc1 |  | 0.354%
15 | CCOC(=O)C1=C(C)NC(C)=C(C(=O)OC)C1c1cccc(Cl)c1Cl (stereo not given) |  | 4.56%
16 | C[C@@H](O)[C@H]1C(=O)N2C(C(=O)O)=C([C@H]3CCCO3)S[C@H]12 |  | -0.0539%
17 | CC1(C)[C@H](C(=O)O)N2C(=O)C[C@H]2S1(=O)=O |  | 7.08% [at 7.66 µM]
18 | Cc1cc2c(OCC(CNC(C)(C)C)OC(=O)c3ccccc3)cccc2[nH]1 (stereo not given) |  | 11.5%
19 | C[C@]12CC[C@@H]3c4ccc(O)cc4CC[C@H]3[C@@H]1CC[C@@H]2OC(=O)CCC1CCCC1 |  | 24%
20 | CC(C)C[C@H](NC(=O)[C@H](CCc1ccccc1)NC(=O)CN1CCOCC1)C(=O)N[C@@H](Cc1ccccc1)C(=O)N[C@@H](CC(C)C)C(=O)[C@@]1(C)CO1 |  | -3.46%

Row | SMILES | Potency | PLD induction
21 | COc1cc(N)c(Cl)cc1C(=O)NC1CCN(CCCOc2ccc(F)cc2)CC1OC (stereo not given) |  | 11.7% [at 15.5 µM]
22 | O=C1C(=O)c2ccccc2C(O)=C1C1CCC(c2ccc(Cl)cc2)CC1 (stereo not given) |  | -0.382% [at 15.5 µM]
23 | O=C(O)CCC(=O)C(=O)O |  | -0.445%
24 | COc1ncnc(NS(=O)(=O)c2ccc(N)cc2)c1OC |  | -1.01%
25 | Nc1ncnc2c1ncn2[C@H]1CC[C@@H](CO)O1 |  | 0.577%
26 | CCOC(=O)[C@H](CCc1ccccc1)N[C@@H](C)C(=O)N(CC(=O)O)C1Cc2ccccc2C1 |  | 5.12%
27 | Cc1ccc(Cl)c(Nc2ccccc2C(=O)O)c1Cl |  | 0.44%
28 | CO/N=C(/C(=O)N[C@@H]1C(=O)N2C(C(=O)O)=C(COC(N)=O)CS[C@H]12)c1ccco1 | inactive | 
29 | NC1[C@H]2CN(c3nc4c(cc3F)c(=O)c(C(=O)O)cn4-c3ccc(F)cc3F)C[C@@H]12 (stereo not given in full) |  | 0.97%
30 | O=C(/C=C/c1ccc(O)c(O)c1)O[C@@H]1C[C@@](OC(=O)/C=C/c2ccc(O)c(O)c2)(C(=O)O)C[C@@H](O)[C@@H]1O |  | 0.0852%
31 | Oc1ccc(Cl)c2cccnc12 |  | -0.652%
32 | O[C@@H]1CO[C@H]2[C@@H]1OC[C@@H]2O |  | 0.125%
33 | CCOc1ccc(Cc2nccc3cc(OCC)c(OCC)cc23)cc1OCC |  | -0.377% [at 15.5 µM]
34 | NNC(=O)CP(=O)(c1ccccc1)c1ccccc1 |  | 0.568%
35 | CN1CC(=O)N2[C@H](c3ccc4c(c3)OCO4)c3[nH]c4ccccc4c3C[C@@H]2C1=O |  | 2.3%
36 | Clc1ccc(Nc2nnc(Cc3ccncc3)c3ccccc23)cc1 |  | 2%
37 | C[C@H]1c2cccc(O)c2C(O)=C2C(=O)[C@]3(O)C(O)=C(C(N)=O)C(=O)[C@@H](N(C)C)[C@@H]3[C@@H](O)[C@@H]21 |  | -0.353%
38 | Cc1[nH]cnc1CN1CCc2c(c3ccccc3n2C)C1=O |  | -0.0987%
39 | CC[N+](CC)(CCNC(=O)C(=O)NCC[N+](CC)(CC)Cc1ccccc1Cl)Cc1ccccc1Cl |  | 0.0785%
40 | CC(C)=CCC1C(=O)N(c2ccccc2)N(c2ccccc2)C1=O |  | -1.83%
